Assay results reported in PubChem BioAssay.
The source made the active and inactive calls. Unless noted, how the calls were made is not given here.

Tests used:
[1] = A549 cell viability effects, profiling panel, calcein-AM fluorescence, 48 h, basal (AID 1162); conditions: higher = more signal; further: test concentration not given here
[2] = adipocyte viability effects, profiling panel, cell-based, 3T3-L1 adipocytes, calcein-AM fluorescence, 48 h, basal (AID 1163); conditions: 3T3-L1 adipocytes viability, higher = more signal; further: test concentration not given here
[3] = HepG2 cell viability effects, profiling panel, calcein-AM fluorescence, 48 h, basal (AID 1164); conditions: higher = more signal; further: test concentration not given here
[4] = MM1S cell viability effects, profiling panel, calcein-AM fluorescence, 48 h, basal (AID 1165); conditions: higher = more signal;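 further: viability of MM1S multiple myeloma cells under basal unstimulated conditions; test concentration not given here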
[5] = basal RPMI8226 viability, no added stimulus, profiling panel, cell-based, calcein-AM fluorescence, 48 h, PK04 Diversity Set (AID 1166); conditions: RPMI8226 myeloma viability, higher = more signal;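 further: cells grown under basal conditions without added stimulus; test concentration not given here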
[6] = basal HepG2 mitochondrial membrane potential changes, profiling panel, cell-based, JC-1 fluorescence, 24 h, 100 nL compound (AID 1167); conditions: higher = more signal; further: test concentration not given here
[7] = basal 3T3-L1 adipocyte mitochondrial potential changes, profiling panel, cell-based, JC-1 fluorescence, 3T3-L1 adipocytes, 24 h, 100 nL compound (AID 1168); conditions: JC-1 mitochondrial fluorescence, higher = more signal, called active from +8 up or from −8 down; further: test concentration not given here
[8] = basal RPMI8226 mitochondrial membrane potential changes, profiling panel, cell-based, JC-1 fluorescence, 24 h, 100 nL compound (AID 1169); conditions: RPMI8226 myeloma, JC-1 mitochondrial potential fluorescence, higher = more signal; further: test concentration not given here
[9] = basal MM1S mitochondrial membrane potential changes, profiling panel, cell-based, JC-1 fluorescence, 24 h, 100 nL compound (AID 1170); conditions: higher = more signal; further: test concentration not given here
[10] = A549 lung cancer cell viability effects, profiling panel, resazurin fluorescence, 24 h, PK04 Diversity Set (AID 1171); conditions: higher = more signal, called active from +8 up or from −8 down; further: test concentration not given here
[11] = HepG2 liver cancer cell viability effects, profiling panel, resazurin fluorescence, 24 h, PK04 Diversity Set (AID 1172); conditions: higher = more signal; further: test concentration not given here
[12] = basal S. cerevisiae growth modulation, no modifier, primary screen, OD600, strain BY4716, 24 h, basal condition (AID 1173); conditions: OD600, 24 h, higher = more signal, called active from +8 up or from −8 down
[13] = MM1S myeloma cell viability, profiling panel, resazurin fluorescence, basal, 24 h, PK04 Diversity Set (AID 1174); conditions: higher = more signal, called active from +8 up or from −8 down;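 further: MM1S multiple myeloma cell line; test concentration not given here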
[14] = target: Dihydroorotate dehydrogenase (quinone), mitochondrial (Plasmodium falciparum (isolate 3D7)) (UniProt Q08210); assay: PfDHODH enzyme inhibitors, primary screen, biochemical, C-terminal His tag, absorbance 600 nm (AID 1175); conditions: DCIP absorbance 600 nm, higher = more signal, called active from +8 up or from −8 down;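 further: recombinant parasite enzyme with a five histidine tag at its C terminus; test concentration not given here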
Sequence of Dihydroorotate dehydrogenase (quinone), mitochondrial (Plasmodium falciparum (isolate 3D7)) (Q08210 whole entry, looked up): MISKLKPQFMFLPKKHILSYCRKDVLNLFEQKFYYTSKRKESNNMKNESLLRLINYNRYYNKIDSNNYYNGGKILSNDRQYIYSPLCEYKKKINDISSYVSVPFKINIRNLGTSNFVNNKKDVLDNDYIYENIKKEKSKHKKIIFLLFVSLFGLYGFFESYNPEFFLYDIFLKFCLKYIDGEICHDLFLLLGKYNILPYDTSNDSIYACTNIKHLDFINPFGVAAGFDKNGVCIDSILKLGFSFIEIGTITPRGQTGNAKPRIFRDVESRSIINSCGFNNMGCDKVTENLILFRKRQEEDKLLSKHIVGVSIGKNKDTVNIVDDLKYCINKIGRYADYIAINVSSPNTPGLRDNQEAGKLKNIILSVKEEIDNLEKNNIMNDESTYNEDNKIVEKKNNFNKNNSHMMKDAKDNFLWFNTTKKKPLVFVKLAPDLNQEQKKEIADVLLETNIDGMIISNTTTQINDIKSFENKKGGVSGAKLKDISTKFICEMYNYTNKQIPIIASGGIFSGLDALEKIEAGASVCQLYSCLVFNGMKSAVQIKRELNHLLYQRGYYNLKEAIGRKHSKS

[15] = P. aeruginosa biofilm formation inhibitors, primary screen, strain PAO1, LB-PBS medium, absorbance 600 nm (AID 1176); further: test concentration not given here; conditions: P. aeruginosa PAO1 growth/biofilm, A600, 12 h; higher = more signal
[16] = S. cerevisiae RM11-1a growth modifiers, primary screen, strain RM11-1a, OD600, basal, 24 h (AID 1177); conditions: OD600, 24 h, higher = more signal, called active from +8 up or from −8 down;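 further: cultures grown under basal conditions with no added stressor; test concentration not given here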
[17] = E. coli acrAB mutant growth effects, primary screen, E. coli filamentation inducers, strain DRC39, OD650, 24 h (AID 1178); conditions: higher = more signal, called active from +8 up or from −8 down;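 further: growth measured as culture turbidity by optical density at 650 nm; test concentration not given here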
[18] = E. coli acrAB mutant growth effects, primary screen, E. coli filamentation inducers, strain DRC39, OD650, 48 h (AID 1179);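 further: screen aims at cell division blockers that make cells filament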; conditions: E. coli DRC39 delta-acrAB growth, higher = more signal, called active from +8 up or from −8 down
[19] = RPMI8226 myeloma cell viability, profiling panel, resazurin fluorescence, basal, 24 h, PK04 Diversity Set (AID 1180); conditions: higher = more signal;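 further: RPMI8826 multiple myeloma cell line at 5000 cells per well; test concentration not given here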
[20] = target: E3 ubiquitin-protein ligase XIAP (Homo sapiens) (UniProt P98170); assay: XIAP binders, primary screen, biophysical, small-molecule microarray, fluorescence 635 nm (AID 1181); conditions: small-molecule microarray binding, higher = more signal;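 further: score merges 667 nm emission and signal to noise over triplicate slides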
Sequence of E3 ubiquitin-protein ligase XIAP (Homo sapiens) (P98170 whole entry, looked up): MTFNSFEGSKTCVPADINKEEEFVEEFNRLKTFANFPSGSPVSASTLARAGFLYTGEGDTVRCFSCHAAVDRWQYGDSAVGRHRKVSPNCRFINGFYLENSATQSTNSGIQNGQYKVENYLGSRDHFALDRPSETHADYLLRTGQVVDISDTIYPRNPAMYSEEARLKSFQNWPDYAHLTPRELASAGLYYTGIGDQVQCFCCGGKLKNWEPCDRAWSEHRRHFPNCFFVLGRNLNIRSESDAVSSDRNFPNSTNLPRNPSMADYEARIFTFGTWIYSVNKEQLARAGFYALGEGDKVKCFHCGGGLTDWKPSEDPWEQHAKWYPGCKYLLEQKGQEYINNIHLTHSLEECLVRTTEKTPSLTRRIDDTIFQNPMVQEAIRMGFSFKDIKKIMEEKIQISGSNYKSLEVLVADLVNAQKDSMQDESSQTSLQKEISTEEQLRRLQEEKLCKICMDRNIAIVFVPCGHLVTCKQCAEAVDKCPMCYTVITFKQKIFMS

Row | Structure (SMILES) | z-score [1] | z-score [2] | z-score [3] | z-score [4] | z-score [5] | z-score [6] | z-score [7] | z-score [8] | z-score [9] | z-score [10] | z-score [11] | z-score [12] | z-score [13] | composite z-score [14] | z-score [15] | z-score [16] | z-score [17] | z-score [18] | z-score [19] | composite z-score [20]
1 | C[C@@H](c1ccccc1)N1C(=O)[C@H]2[C@H]3[C@H](O)[C@H](O)CC(=NO[C@@H]4O[C@H](CO)[C@@H](O)[C@H](O)[C@H]4O)[C@@H]3CC[C@H]2C1=O | -0.57 | 0.698 | -0.943 | 0.21 | -0.253 | -0.688 | 0.418 (inactive) | -0.206 | -0.189 | -0.644 (inactive) | -0.416 | 0.0492 (inactive) | -0.671 (inactive) | -0.337 (inactive) | 0.14 (inactive) | -0.294 (inactive) | -0.403 (inactive) | 0.334 (inactive) | -0.361 | -0.254
2 | COC(=O)C=CCCc1coc(C=CCNC(=O)OC)n1 | -0.538 | 0.868 | -0.586 | 0.585 | -2.19 | 0.0672 | -0.944 (inactive) | 0.073 | 0.681 | -1.18 (inactive) | -0.658 | -1.07 (inactive) | 0.0455 (inactive) | 0.979 (inactive) | -0.27 (inactive) | 0.237 (inactive) | -1 (inactive) | -0.542 (inactive) | -0.102 | 0.249
3 | COC(=O)C1=C(C)N(Cc2ccccc2)[C@]23O[C@](C(=O)OC)(C(=O)N2[C@@H]1c1ccccc1)C(C(=O)OC)=C3C(=O)OC | -0.321 | 1.48 | 0.0331 | -1.45 | -3.2 | 0.483 | 0.725 (inactive) | -0.256 | -0.239 | -0.645 (inactive) | -0.0934 | -1.32 (inactive) | 1.08 (inactive) | -2.7 (inactive) | -0.965 (inactive) | -0.511 (inactive) | -0.907 (inactive) | -1.26 (inactive) | 0.345 | -0.254
4 | COCCNC(=O)OCC1CCCC2(CC(OC(=O)NCc3ccc4c(c3)OCO4)CC(CCC(=O)N[C@@H](C)C(=O)OC)O2)O1 (stereo not given in full) | 0.122 | -0.0741 | -1.29 | 0.463 | -2.51 | -0.802 | -0.628 (inactive) | 0.934 | -0.318 | 1.66 (inactive) | 0.752 | -0.433 (inactive) | -0.0741 (inactive) | 0.209 (inactive) | -0.282 (inactive) | 0.715 (inactive) | 0.311 (inactive) | -0.49 (inactive) | 0.528 | -0.173
5 | C#CCCCON=C1[C@H]2CCn3c(=O)n(C)c(=O)n3[C@H]2[C@H](O)[C@@H]2O[C@H]12 | 0.0083 | -0.421 | 0.716 | -0.85 | -0.801 | 0.398 | 0.206 (inactive) | -0.253 | 0.00711 | -0.576 (inactive) | -1.33 | -0.492 (inactive) | -1.59 (inactive) | -0.511 (inactive) | -0.568 (inactive) | 0.956 (inactive) | 0.0518 (inactive) | 0.385 (inactive) | -1.93 | -0.391
6 | CC(=O)OC[C@H]1O[C@H](C#Cc2ccccc2)C=C[C@@H]1OC(C)=O | -0.188 | 0.0552 | -0.136 | -3.51 | -3.71 | -1.65 | 0.458 (inactive) | -1.04 | -2.48 | -0.713 (inactive) | -0.153 | -2.26 (inactive) | -5.37 (inactive) | -0.0765 (inactive) | -0.339 (inactive) | -0.14 (inactive) | 0.731 (inactive) | 0.414 (inactive) | -2.61 | -0.13
7 | CCOC(=O)[C@H](CC(C)C)NC(=O)CCC1CC(OC(=O)NCc2cccc3ccccc23)CC2(CCCC(COC(=O)NCC3CCCCC3)O2)O1 (stereo not given in full) | -0.15 | 1.09 | -0.993 | -2.66 | -1.28 | 0.895 | -0.0758 (inactive) | 0.273 | -0.929 | 0.945 (inactive) | 0.865 | -0.0452 (inactive) | 1.27 (inactive) | -2.33 (inactive) | -1.45 (inactive) | -0.288 (inactive) | -0.765 (inactive) | -0.0838 (inactive) | 0.463 | -0.0333
8 | COC(=O)[C@H](C)NC(=O)CCC1CC(OC(=O)NCc2ccc3c(c2)OCO3)CC2(CCCC(COC(=O)NCc3cccc(C(F)(F)F)c3)O2)O1 (stereo not given in full) | -0.828 | -0.0811 | -1.55 | -2.05 | 0.442 | -1.44 | -0.123 (inactive) | 0.619 | -0.213 | 0.0249 (inactive) | -0.443 | -0.817 (inactive) | 0.374 (inactive) | -0.303 (inactive) | 0.484 (inactive) | -0.476 (inactive) | 0.298 (inactive) | 0.079 (inactive) | 0.459 | 0.0566
